Only some compounds are listed: those with a hit (about 19% of all), similar ones and a draw of the others.
HT1080NT lethal – kills 2HG-producing HT-1080-NT fibrosarcoma cells. HT-1080-NT fibrosarcoma viability, CellTiter-Glo ATP luminescence, 48 h. Potency, µM (titrated, usually from 46.1 µM), for inactives: at the top dose activity, negative = less viability, most hits filed as cytotoxic. 1.6% of 360,000 active. AID 686970;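 further: NT is the 2HG producing partner of a matched IDH1 knockdown line; potency means the concentration at half of the fitted maximal effect; 0% = DMSO-treated cells and -100% = media-only wells without cells; nearly all actives have a fitted effect of over 55% in size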
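Fibrosarcoma NT cells, 750 per well in 5% FBS RPMI, were exposed to compound for 48 hours. Viability: CellTiter-Glo luminescence.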
IL1B secr inh – inhibitors of inflammasome signaling (IL-1 beta secretion). THP-1 LPS/ATP IL-1B secretion, AlphaLISA, 16 h; hits give low values. activity change, % at 57.5 µM. 4.7% of 360,000 active. AID 743279; in the data active means activity change below about -50%; inconclusive means mostly about -30% to -49%
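Secreted IL-1B measured by AlphaLISA bead assay after 16 h compound exposure of THP-1 cells; compounds (final up to 57.5 uM) added 1 h before LPS (250 ng/mL) and ATP (1.25 mM) stimulation; lower signal means less secretion.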
HT1080 IDH1KD tx – toxicity to HT-1080 IDH1 knockdown cells (counter line); HT-1080 IDH1 knockdown viability, ATP luminescence, 48 h; Potency, µM (top dose mostly 46.1 µM), for inactives: top-dose activity, negative = toxicity, hits mostly cytotoxic; 2% of 360,000 active; AID 686971;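 further: potency means the concentration at half of the fitted maximal effect; 0% = DMSO wells and -100% = cell-free medium wells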
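Using the IDH1-knockdown HT-1080 line run in the same batch and compound series as the NT line, viability after 48 h at 37 °C was determined by CellTiter-Glo luminescence and expressed as % activity.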
DT40 TDP1 no CPT – qHTS for Inhibitors of human tyrosyl-DNA phosphodiesterase 1 (TDP1): qHTS in cells in absence of CPT | 15% of 420,000 active | DT40 Tdp1-/- hTDP1 cells, no CPT, ATP luminescence, 48 h | AID 686978, 2013 | Potency, µM (top dose mostly 46.2 µM), for the others: at the top dose activity change, negative = growth inhibition, actives largely listed as inhibitors; further: potency means the concentration at half of the fitted maximal effect; nearly all actives have a fitted effect of over 55% in size
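Cells were dispensed at 400 per well, compounds added by pin tool, plates incubated ≥48 hr at 37 °C, then CellTiter-Glo added for 30 min at room temperature before luminescence reading. Line: DT40 Tdp1-/- complemented with hTDP1; camptothecin omitted.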
TDP1 cell CPT – DT40-hTDP1 cell growth loss with CPT; chicken DT40 Tdp1-/-;hTDP1 cells + 20 nM CPT, ATP luminescence, 48 h; Potency, µM (doses to about 46.2 µM), inactives show at the top dose activity change, negative = growth inhibition, usual class: inhibitors; 12% of 420,000 active; further: potency means the concentration at half of the fitted maximal effect; nearly all actives have a fitted effect of over 55% in size
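Cell growth measured by CellTiter-Glo luminescence after a minimum 48 h, 37 C compound exposure with 20 nM CPT in Tdp1-knockout DT40 cells stably expressing hTDP1, seeded 400/well; qHTS titration format.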
* = called active by the depositor; ? = inconclusive; . = no result shown; ! = a repeat was not active; [ ] = dose if it differs, or a comment. Unless noted, the call rests on the fitted dose curve; in most records, active means well fitted curve in the direction sought with a large enough effect; inconclusive means small, poorly fitted or top-dose-only effect, or another doubt; inactive means no such curve, though single readings can be large; an effect the other way counts as inactive or inconclusive. Unless noted, on the % scale 0 is the no-effect control and ±100 the full control effect.

SMILES	HT1080NT lethal	IL1B secr inh	HT1080 IDH1KD tx	DT40 TDP1 no CPT	TDP1 cell CPT
CCOCCCNC(=O)N[C@@H](Cc1ccccc1)C(=O)OC	2%	-23	1%	6%	-24%
CCn1cc(C(C)NC(=O)COc2ccc(Cl)cc2C)c(C)n1 (stereo unspecified)	-1%[9.24 µM]	7	?	21µM*	?
COc1ccc(N2CCN(C(=O)c3ccc4c(=O)n(Cc5ccc6c(c5)OCO6)c(=O)[nH]c4c3)CC2)cc1	6%	24	11%	6%	-6%
Nc1ccccc1C(=O)NN=Cc1cccnc1	7%	44	5%	-2%	-6%
CC(=O)Nc1ccc(C(=O)N/C(=C/c2ccccc2)C(=O)N2CCCCC2)cc1	8%	-6	2%	-2%	-3%
COc1ccc(C(=O)/C=C2/C(=O)Nc3ccccc32)cc1	?	?	?	4.1µM*	9.2µM*
CC1=NN(c2ccccc2)C(=O)/C1=C\c1cc(C)n(C)c1C	-1%	-2	3%	-26%	-10%
O=C(Nc1ccc(F)cc1F)c1cc(-c2ccco2)nc2ccccc12	-6%	1	-5%	16µM*	?
NS(=O)(=O)c1cccc(NC(=O)COc2ncnc3c2cnn3-c2ccccc2)c1	-18%	26	-18%	6%	0%
CCCCN(C)Cc1c(O)ccc2c(=O)c(-c3ccccc3OC)coc12	33%	9	9%	-26%	?
COC(=O)c1ccc(/C=N/Nc2nc(N3CCCCC3)nc(N3CCCCC3)n2)cc1	?	0	7%	-44%	-9%
Cc1nc2ccccc2n1Cc1ccc(Cl)cc1	?	-14	?	7.3µM*	10µM*!
CC12CCC(=O)N1C(C(=O)OCC(=O)Nc1ccc(Cl)c(Cl)c1)CS2 (stereo unspecified)	-20%	-58*	0%	?	-19%
CCCc1nnc2c(N(C)S(=O)(=O)c3ccc(C)cc3)nc3ccccc3n12	-4%	2	-12%	23µM*	?
O=c1[nH]ncc(N2CCCC2)c1Cl	-2%	31	5%	3%	6%
COc1ccc(OC)c(NC(=O)C2(C)CCN2Cc2cccc(OC)c2F)c1 (stereo unspecified)	?	-17	-46%	?	?
Cc1cccc(OCC(=O)Nc2nc3c(s2)CC(C(C)(C)C)CC3)c1C (stereo unspecified)	.	.	.	18µM*	16µM*
COc1ccc(Cl)cc1C(=O)NNC(=O)CCNC(=O)c1ccccc1	4%	10	11%	-7%	1%
Cc1cc(C)nc(SCCN2CCCCC2)n1	6%	-1	12%	-5%	11%
COC(=O)C[C@@H]1C=C[C@H](NS(=O)(=O)c2cccc(F)c2)[C@@H](CO)O1	?	7	16%	-6%	9%
CCOC(=O)CNS(=O)(=O)c1ccc(S(=O)(=O)NC2CC2)cc1	10%	?	17%	2%	-2%
COc1ccc(CC(=O)NCc2cccc(CNC(=O)Cc3ccc(OC)c(OC)c3)c2)cc1OC	-2%	7	4%	-2%	-7%
Cc1cc(Cl)c2oc(C(=O)NCC(C)(C)N3CCOCC3)c(C)c2c1	5%	50	10%	?	23µM*
CC(C)(C)S(=O)N1Cc2cc(C(=O)NCc3ccc4c(c3)OCO4)nc(-c3cccc(-c4cc5ccccc5o4)c3)c2[C@@H]1CCO (stereo partly specified)	23µM*	-23	?	?	?
CN(Cc1ccccc1NS(=O)(=O)c1ccc(Cl)cc1)C1CCCCC1	5%	10	-3%	-29%	?
SMILES	HT1080NT lethal	IL1B secr inh	HT1080 IDH1KD tx	DT40 TDP1 no CPT	TDP1 cell CPT
CCc1ccc2c(c1)/C(=N/OC)C(=O)N2	3%	-8	13%	21µM*	?
Cc1cc(Nc2cccc(C(F)(F)F)c2)nc2ccc(NC(=O)Cc3ccc(Cl)cc3)cc12	.	.	.	23µM*	?
CN(C)c1ccc(CNC(=O)c2ccc3c(c2)N(C)C(=O)C2CCCCN32)cc1 (stereo unspecified)	.	.	.	?	18µM*
COc1ccccc1N1CCN(C(=O)C2CCN(S(=O)(=O)c3cccs3)CC2)CC1	.	.	.	21µM*	16µM*
COc1ccc(N2C(=O)c3ccc(C(=O)OC(C)C)cc3C2=O)cc1	-23%	4	0%	5.8µM*	6.5µM*
O=C(c1ccccc1Oc1ccccc1)N1CCN(c2ccccc2F)CC1	-24%	-12	-25%	16µM*	18µM*
O=C(NNC(=S)Nc1ccccc1)c1ccccc1[N+](=O)[O-]	16%	-73*	12%	-27%	8%
Cc1ccccc1NC(=O)c1sc2nc3c(cc2c1N)CCCC3	.	.	.	3.3µM*	?
COC(=O)[C@]12CCCCC=C1N(Cc1cccc3ccccc13)C(=O)[C@H](CC(=O)NCc1ccc(C)o1)C2	-28%	0	?	21µM*	?
C=CC[C@H](CC(=O)N(CCO)Cc1ccccc1)C(=O)NCCOC(=O)[C@H](CC=C)CC(=O)OC(C)(C)C	0%	-21	-1%	21µM*	16µM*
CCCC1=Nc2cc(C(=O)NCCCN3CCN(C)CC3)ccc2Sc2ccccc21	?	-8	0%	?	?
COCCN(CC(=O)NCc1ccccc1)C(=O)CCC(=O)Nc1ccccn1	-1%	0	4%	-12%	0%
CCOC(=O)[C@]12CCCC=C1N(Cc1ccc3c(c1)OCO3)C(=O)[C@H](CC(=O)NCc1ccc(OC)c(OC)c1)C2	3%	-5	8%	?	?
CCOc1ccccc1NC(=O)CN1C(=O)CSC(C)C1=O (stereo unspecified)	7%	8	9%	7%	2%
COc1ccc2c(c1)CCc1cn[nH]c1-2	0%	-10	-8%	23µM*	?
CNC(=O)c1c(NC(=O)c2ccc(S(=O)(=O)N(C)c3ccccc3)cc2)sc2c1CCN(C(C)C)C2	-4%	43	-1%	18µM*	18µM*
CCN(CC)S(=O)(=O)c1ccc(C(=O)NNC(=O)c2csc(N3CCOCC3)n2)cc1	-1%	6	-17%	-19%	-3%

Compound activity as filed in PubChem BioAssay.
